Most compounds without a hit are left out; they make up all but 19% or so of the library.
IL-1B inflam inh: inflammasome signaling inhibition, IL-1 beta readout. 360,000 compounds, 4.7% hits. activity change, % at 57.5 µM. THP-1 LPS/ATP IL-1B secretion, AlphaLISA, 16 h; active compounds read low; in the data active = activity change below about -50%; inconclusive = mostly about -30% to -49%
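THP-1 cells pretreated 1 hr with compounds (up to 57.5 uM final), then stimulated with LPS (250 ng/mL final) plus ATP (1.25 mM final); secreted IL-1B measured by AlphaLISA after 16 hr, decreased signal indicating inhibition.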
TDP1 block: TDP1 (human) enzyme inhibition. Q9NUW8. AID 485290. recombinant TDP1, AlphaScreen DNA substrate cleavage. Potency, µM (series often up to 130 µM), for inactives: at the highest dose activity change, negative = inhibition, hits mostly inhibitors. 350,000 compounds, 0.28% hits; note: potency is the fitted concentration of half-maximal effect; nearly all actives have a fitted effect of over 40% in size
Target sequence (Q9NUW8 whole entry, looked up): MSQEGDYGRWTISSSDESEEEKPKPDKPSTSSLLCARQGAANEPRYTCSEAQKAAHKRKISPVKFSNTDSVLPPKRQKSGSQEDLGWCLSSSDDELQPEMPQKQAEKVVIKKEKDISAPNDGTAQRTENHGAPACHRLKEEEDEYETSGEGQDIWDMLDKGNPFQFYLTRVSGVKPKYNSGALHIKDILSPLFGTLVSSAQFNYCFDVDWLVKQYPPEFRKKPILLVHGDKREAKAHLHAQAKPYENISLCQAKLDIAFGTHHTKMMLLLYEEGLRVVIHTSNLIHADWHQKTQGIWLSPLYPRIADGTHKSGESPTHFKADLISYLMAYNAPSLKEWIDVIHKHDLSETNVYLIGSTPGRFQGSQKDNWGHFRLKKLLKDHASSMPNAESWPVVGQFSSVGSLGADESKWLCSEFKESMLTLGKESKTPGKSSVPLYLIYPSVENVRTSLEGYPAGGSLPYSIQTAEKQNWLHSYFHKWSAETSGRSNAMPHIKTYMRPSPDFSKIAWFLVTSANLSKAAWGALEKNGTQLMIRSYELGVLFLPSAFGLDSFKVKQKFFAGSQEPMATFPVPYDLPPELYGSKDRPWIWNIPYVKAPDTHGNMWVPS
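Signal: AlphaScreen proximity between streptavidin donor and anti-FITC acceptor beads on intact substrate. Reaction: Tdp1 1 nM, substrate 15 nM final, 5 min RT after 15 min compound preincubation.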
ELG1 DNA repair: ELG1-dependent DNA repair inhibition; HEK293T ELG1-luciferase reporter, luminescence, 16 h; DNA damage induced by 5-fluorouridine; Potency, µM (titrated, usually from 46.1 µM), inactives show top-dose activity change, negative = inhibition, actives largely listed as inhibitors; 330,000 compounds, 2.3% hits; AID 504467; note: potency is the fitted concentration of half-maximal effect; nearly all actives have a fitted effect of over 55% in size
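Quantitative HTS, concentration-response format. 2,000 cells/well co-treated with 5-fluorouridine and compound, 16 hr in 5% CO2 at 37 °C; ONE-Glo luminescence read after 30 min.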
TDP1 cell CPT: growth inhibition of DT40 Tdp1-/-;hTDP1 cells with camptothecin (screen for TDP1 inhibitors); 420,000 compounds, 12% hits; AID 686979; chicken DT40 Tdp1-/-;hTDP1 cells + 20 nM CPT, ATP luminescence, 48 h; Potency, µM (highest dose often 46.2 µM), for inactives: at the highest dose activity change, negative = growth inhibition, usual class: inhibitors; note: potency is the fitted concentration of half-maximal effect; nearly all actives have a fitted effect of over 55% in size
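Cell growth measured by CellTiter-Glo luminescence after a minimum 48 h, 37 C compound exposure with 20 nM CPT in Tdp1-knockout DT40 cells stably expressing hTDP1, seeded 400/well; qHTS titration format.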
DT40 TDP1 no CPT: qHTS for Inhibitors of human tyrosyl-DNA phosphodiesterase 1 (TDP1): qHTS in cells in absence of CPT; DT40 Tdp1-/- hTDP1 cells, no CPT, ATP luminescence, 48 h; Potency, µM (series often up to 46.2 µM), without a hit: at the top dose activity change, negative = growth inhibition, usual class: inhibitors; 420,000 compounds, 15% hits; note: potency is the fitted concentration of half-maximal effect; nearly all actives have a fitted effect of over 55% in size
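Stably hTDP1-transfected Tdp1-null chicken DT40 cells were treated with library compounds minus camptothecin and grown for at least 48 hr at 37 °C, after which cellular ATP was quantified by luminescence.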
Giardia killer: kills Giardia lamblia; AID 540267; activity change, % at 7.66 µM, hits read low; 340,000 compounds, 0.15% hits; Giardia lamblia trophozoite viability; in the data active = activity change below about -80%; inconclusive = between about -30% and that limit;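 note: parasites exposed to compound for two days anaerobically before the ATP read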
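Luminescent ATP signal served as the viability read-out, measured 15-30 min after adding ATP detection reagent to trophozoites that had been incubated with compounds for 48 hrs at 37 deg C anaerobically at 100 cells/well.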
* hit, by the source's call; ? = inconclusive; nt = not tested or not shown; [ ] = dose if it differs, or a comment. Unless noted, calls come from the whole dose curve; as a rule, active = well fitted curve in the direction sought with a large enough effect; inconclusive = small, poorly fitted or top-dose-only effect, or another doubt; inactive = no such curve, though single readings can be large; an effect the other way counts as inactive or inconclusive. % is set by controls: 0 for no effect and ±100 for the full control effect.

SMILES | IL-1B inflam inh | TDP1 block | ELG1 DNA repair | TDP1 cell CPT | DT40 TDP1 no CPT | Giardia killer
CCOc1ccc(S(=O)(=O)n2c(C)nc3ccccc32)cc1 | 42.0 | -2.6% | -1.1% | ? | 20.6µM* | -0.9
CCOC(=O)Cc1csc(NC(=O)CCN2C(=O)c3ccccc3C2=O)n1 | 3.9 | 2.1% | -5.1% | -6.7% | -4.0% | 11.0
CCOc1ccc(CCNC(=O)c2cnc3c(-c4ccc(F)cc4)c(C)nn3c2C)cc1OCC | nt | 1.9% | nt | 16.4µM* | 18.4µM* | nt
CCOC(=O)OCC1OC(c2ccccc2)C=CC1Oc1cccc(N(C)C)c1 (stereo not given) | nt | 11.1%[21 µM] | nt | nt | nt | nt
CCCCCn1c(=O)[nH]c2cc(C(=O)Nc3ccc(OC)c(OC)c3)ccc2c1=O | nt | 5.9% | nt | 3.9% | -13.6% | nt
COc1ccccc1CNc1nc(NCCN2CCNC2=O)c2sccc2n1 | 40.8 | nt | nt | 18.4µM* | ? | nt
O=C(c1ccc2ccccc2c1)C1CCCN(C(=O)c2noc3c2CCCC3)C1 (stereo not given) | -71.5* | 7.6% | ? | ? | ? | 6.3
CCOC(=O)C(C)Oc1cccc2c(=O)n(CC(=O)NCc3ccco3)ccc12 (stereo not given) | -54.5* | 0.0% | 11.9% | 1.64µM* | 2.06µM* | 30.2
CCOC(=O)c1c(S(=O)(=O)N2CCC(C(=O)Nc3ccc(F)cc3F)CC2)c(C)n(C)c1C | nt | 6.4% | nt | -17.1% | -3.2% | nt
C[C@@H]1CN([C@@H](C)CO)C(=O)CCCn2nncc2CO[C@H]1CN(C)C(=O)OCc1ccccc1 | 29.7 | nt | nt | 0.6% | -12.3% | nt
COc1ccc(Cl)cc1NC(=O)c1cc(-c2ccccc2O)n[nH]1 | -12.0 | -8.9% | 13.4% | ? | 14.6µM* | -2.4
Cc1ccccc1OCC(=O)OCn1nnc2ccccc2c1=O | 1.4 | -2.9% | 5.2% | 11.9% | -5.5% | -13.9
O=C(O)Cc1ccc(NC(=O)C2CC=CCC2C(=O)O)cc1 (stereo not given) | nt | 44.7µM* | 7.8% | nt | nt | nt
CC(C)(C)C(=O)Nc1nc2c(s1)CN(Cc1ccccc1)CC2 | -12.3 | 9.2% | ? | ? | 18.4µM* | -8.6
Cn1c(=O)c2cc(C(=O)NCCCN3CCN(c4cccc(Cl)c4)CC3)sc2c2ccccc21 | nt | 2.3% | nt | ? | 2.91µM* | nt
CC(C)(C)OC(=O)NCc1ccc(CNC(=O)c2[nH]cnc2C(=O)N[C@@H](Cc2ccccc2)C(=O)OCc2ccccc2)cc1 | 3.8 | nt | -7.6% | ? | 23.1µM* | -0.9
CCCNC(=O)N1[C@H](c2cccs2)[C@@H](C)C(=O)[C@@H](C)[C@@H]1c1cccs1 | nt | 0.0% | nt | -26.5% | ? | nt
CC(=O)N1CCN(CC(=O)c2ccc(Br)cc2)CC1 | 26.9 | 2.4% | 0.2% | -21.2% | -20.7% | -12.1
Cc1ccccc1OCCOC(=O)c1c(-c2ccccc2)noc1C | 64.0 | nt | ? | 7.31µM* | 18.4µM* | 3.8
c1ccc(OCc2nn3c(Cn4nnc5ccccc54)nnc3s2)cc1 | -4.8 | -4.5% | 3.7% | 16.4µM* | 20.6µM* | -18.6
Cc1ccc(C)c(-n2cc(CN3CCCN(C=O)CC3)c(-c3ccccc3)n2)c1 | 13.6 | 0.0% | -2.3% | -12.5% | 3.5% | 1.9
COCCNC(=O)c1cnn2c(C(F)(F)F)cc(-c3ccc(C)cc3)nc12 | -6.0 | -4.7% | 5.8µM* | ? | ? | -3.6
CC(=O)Nc1ccc(Oc2nc(C(F)(F)F)nc3ccccc23)cc1 | 13.7 | nt | 0.6% | 1.2% | -13.0% | -2.2
Cc1ccc2c(c1)C(=O)C(=O)N2CC1COc2ccccc2O1 (stereo not given) | -92.7* | nt | 7.9% | 2.31µM* | 2.31µM* | -5.0
COc1ccc(Br)cc1CNC(=O)c1cnc2sc(N3CCC(C)CC3)nn2c1=O | nt | 2.6% | nt | ? | ? | nt
SMILES | IL-1B inflam inh | TDP1 block | ELG1 DNA repair | TDP1 cell CPT | DT40 TDP1 no CPT | Giardia killer
CC(C)c1ccc(N=C(N)N=C(N)N)cc1 | -9.7 | 7.5% | 20.6µM* | ? | ? | -2.9
COc1ccc(N2CCN(c3ncnc4onc(C)c34)CC2)cc1 | nt | -4.2% | nt | 20.6µM* | 16.4µM* | nt
CCOC(=O)c1ccc(N2CCN(C(=O)c3ccccc3)CC2)c(NC(=O)c2ccco2)c1 | 7.8 | 8.2% | ? | -24.0% | ? | 8.1
CS(=O)(=O)N(CC(=O)N/N=C/c1cc([N+](=O)[O-])ccc1Cl)c1ccccc1 | -6.1 | 3.6% | 1.7% | ? | 18.4µM* | -6.3
O=C1c2[nH]nc(-c3ccccc3O)c2C(c2ccc(F)cc2)N1CC1CCCO1 (stereo not given) | -5.7 | 4.2% | -9.6% | ? | ? | 6.0
Cn1nccc1C(=O)NCc1ccc2c(c1)CCN2C(=O)c1ccccc1 | nt | 4.4% | nt | -0.5% | -20.9% | nt
O=C(CCCNC(=O)c1ccc(Cl)cc1)Nc1ccc(Br)cc1 | -19.3 | 10.8% | -10.8% | -16.7% | -14.7% | -7.6
Cc1ccc(CNC(=O)c2nn(-c3ccc(Cl)cc3)nc2CO)cc1 | nt | 7.0% | nt | 4.0% | -27.1% | nt
COc1ccc(/C=N/NC(=O)c2nc(-c3ccccc3)n(-c3ccccc3)n2)c(O)c1 | 57.2 | 8.0% | -15.6% | ? | 16.4µM* | 26.0
CCOc1cc(CNCCSc2nnnn2C)cc(Br)c1OCc1ccccc1F | -65.2* | 3.2% | -17.5% | 16.4µM* | 12.6µM* | 6.9
Cc1noc2ncnc(N3CCN(c4ccc(F)cc4)CC3)c12 | 7.3 | -1.3% | ? | ? | 18.4µM* | 27.3
COc1ccc(CCNc2cc(C)nc(N)n2)cc1OC | -2.0 | nt | -0.4% | ? | ? | 30.5
Cc1cccc(NC(=O)CS(=O)(=O)c2cccc3nsnc23)c1 | nt | -4.4% | nt | -5.2% | -25.4% | nt
O=C(Nc1ccc2nc3n(c(=O)c2c1)CCCCC3)C(=O)N1CCN(c2ccccc2F)CC1 | 22.2 | 6.5% | ? | ? | ? | -24.9
